# Test system: T1, MRCKB
# T1 construct: gene CDC42BPB
# Conditions: concentration: 1 μM, replicates: in singlicate; n = 1
# 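Also: KINOMEscan kinase panel screen.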
row,SMILES,%Inh [%]
1,Cc1c(Cn2ccn3c(=O)cc(N4CCOCC4)nc23)cccc1C(F)(F)F [GSK2289044],0
2,Cc1cccc(-c2nc(Nc3ccc4[nH]ncc4c3)c3ccccc3n2)n1 [GW857175],72
3,COc1cc2nccc(Nc3ccc(NC(=O)c4ccc(C)cc4)c(O)c3)c2cc1OC.Cl [GW440132],8
4,Cn1ccc2ncnc(Oc3cccc(C(=O)Nc4ccccc4)c3)c21,15
5,Cc1csc(-c2nc(Nc3ccncc3)c3ccccc3n2)n1 [GW869640],44
6,Clc1cc(Cl)cc(Nc2ccnc(Nc3cc(Cl)cc(Cl)c3)n2)c1 [GSK175726],6
7,Cl.c1ccc(-c2n[nH]cc2-c2ccnc(-c3ccc(CN4CCOCC4)cc3)c2)nc1 [GW776245],0
8,O=C(O)COc1ncnc2cc(-c3ccc4[nH]ncc4c3)sc12,0
9,CC(C)(C)c1ccc(C(=O)Nc2cn3cc(-c4cccnc4)ccc3n2)cc1,0
10,COc1ccc(C2=C(Nc3cccc(C(=O)O)c3)C(=O)NC2=O)cc1 [SB-390765],8
11,Cc1cccc(-c2nc(Nc3cccc(C(N)=O)c3)c3ccccc3n2)n1 [GW876019],32
12,O=C(Nc1n[nH]c2cc(-c3cccc(F)c3F)ccc12)C1CC1 [SB-733894],17
13,CC(C)(C)c1ccc(C(=O)Nc2cn3cc(Cl)ccc3n2)cc1,0
14,CC1=C(C(=O)Nc2cc3cn[nH]c3cc2F)C(c2ccc(C(F)(F)F)cc2)CC(=O)N1 (stereo not shown) [GSK429286],23
15,Fc1cc(Cl)ccc1Nc1ccnc2cc(-c3ccc(CN4CCCCC4)o3)ccc12 [GW560116],3
16,O=C(Nc1n[nH]c2nc(-c3nccs3)c(Br)cc12)C1CCCC1 [SB-742609],0
17,COc1cccc(NC(=O)NC2CCN(c3ccnc(Nc4ccc(F)cc4)n3)C2)c1 (stereo not shown) [GSK1379721],0
18,Cc1cc(NCC(c2ccccc2)c2ccccc2)nc(NCc2ccc(C(F)(F)F)cc2)n1 [GW497681],0

row,SMILES,%Inh [%]
1,COC(=O)c1c(-c2ccccc2)c2cc(OC)ccc2c(=O)n1Cc1ccccc1,0
2,Cn1cncc1-c1ccc2ncnc(Nc3ccc(OCc4ccccc4)cc3)c2c1 [GW320571],17
3,Cc1ccc(NC(=O)Nc2cc(C(C)(C)C)nn2-c2ccccc2)cc1 [GSK1014915],8
4,O=C(Nc1n[nH]c2nc(-c3nccs3)c(Br)cc12)C1CC1 [SB-742251],0
5,O=C1NC(=O)C(N2CCc3ccccc32)=C1c1ccccc1Cl [SB-373598],5
6,Cl.Oc1ccc(-c2nc(-c3ccccc3)[nH]c2-c2ccncc2)cc1 [SB-428218],2
7,Fc1cccc(COc2nnc(-c3ccc4c(c3)CCO4)o2)c1,1
8,CS(=O)(=O)c1ccc(-c2c(-c3ncn[nH]3)sc(N3CCOCC3)c2C#N)cc1,16
9,Cc1ccc(NC(=O)Nc2cccc(Cl)c2)cc1-c1ccc(C(=O)Nc2ccncc2)cc1 [GSK1398468],0
10,Cc1cccc(-c2nc(Nc3ccncc3)c3ccccc3n2)n1 [GW855857],63
11,Cc1cccc(-c2nc(-c3ccc(S(C)(=O)=O)cc3)sc2-c2ccnc(NCCc3ccccc3)c2)c1,0
12,Cc1nnc(-c2ccc3occ(-c4ccc(S(C)=O)cc4)c3c2)[nH]1 (stereo not shown),0
13,COc1ccc2nc(-c3cccc(C)n3)nc(Nc3ccncc3)c2c1 [GSK204919],94.1
14,O=c1cc(N2CCOCC2)nc2n(Cc3cccc(Cl)c3Cl)ccn12 [GSK2286295],0
15,COc1ccc(CNC(=O)NC2CCN(c3ccnc(Nc4cc(OC)c(OC)c(OC)c4)n3)C2)cc1 (stereo not shown) [GSK1379748],0
16,Cn1ccc2ncnc(Oc3ccc(NC(=O)Nc4ccccc4)cc3)c21,16
17,CCn1c(-c2ccccn2)nc2cnccc21 [SB-736398],0

# Test system: MST1R
# Conditions: concentration: 1 μM, replicates: in singlicate; n = 1
row,SMILES,%Inh [%]
1,Cc1c(Cn2ccn3c(=O)cc(N4CCOCC4)nc23)cccc1C(F)(F)F [GSK2289044],27
2,Cc1cccc(-c2nc(Nc3ccc4[nH]ncc4c3)c3ccccc3n2)n1 [GW857175],0
3,COc1cc2nccc(Nc3ccc(NC(=O)c4ccc(C)cc4)c(O)c3)c2cc1OC.Cl [GW440132],0
4,Cn1ccc2ncnc(Oc3cccc(C(=O)Nc4ccccc4)c3)c21,11
5,Cc1csc(-c2nc(Nc3ccncc3)c3ccccc3n2)n1 [GW869640],11
6,Clc1cc(Cl)cc(Nc2ccnc(Nc3cc(Cl)cc(Cl)c3)n2)c1 [GSK175726],14
7,Cl.c1ccc(-c2n[nH]cc2-c2ccnc(-c3ccc(CN4CCOCC4)cc3)c2)nc1 [GW776245],0
8,O=C(O)COc1ncnc2cc(-c3ccc4[nH]ncc4c3)sc12,25
9,CC(C)(C)c1ccc(C(=O)Nc2cn3cc(-c4cccnc4)ccc3n2)cc1,48
10,COc1ccc(C2=C(Nc3cccc(C(=O)O)c3)C(=O)NC2=O)cc1 [SB-390765],24
11,Cc1cccc(-c2nc(Nc3cccc(C(N)=O)c3)c3ccccc3n2)n1 [GW876019],0
12,O=C(Nc1n[nH]c2cc(-c3cccc(F)c3F)ccc12)C1CC1 [SB-733894],6
13,CC(C)(C)c1ccc(C(=O)Nc2cn3cc(Cl)ccc3n2)cc1,5
14,CC1=C(C(=O)Nc2cc3cn[nH]c3cc2F)C(c2ccc(C(F)(F)F)cc2)CC(=O)N1 (stereo not shown) [GSK429286],36
15,Fc1cc(Cl)ccc1Nc1ccnc2cc(-c3ccc(CN4CCCCC4)o3)ccc12 [GW560116],16
16,O=C(Nc1n[nH]c2nc(-c3nccs3)c(Br)cc12)C1CCCC1 [SB-742609],27
17,COc1cccc(NC(=O)NC2CCN(c3ccnc(Nc4ccc(F)cc4)n3)C2)c1 (stereo not shown) [GSK1379721],28
18,Cc1cc(NCC(c2ccccc2)c2ccccc2)nc(NCc2ccc(C(F)(F)F)cc2)n1 [GW497681],10

row,SMILES,%Inh [%]
1,COC(=O)c1c(-c2ccccc2)c2cc(OC)ccc2c(=O)n1Cc1ccccc1,38
2,Cn1cncc1-c1ccc2ncnc(Nc3ccc(OCc4ccccc4)cc3)c2c1 [GW320571],29
3,Cc1ccc(NC(=O)Nc2cc(C(C)(C)C)nn2-c2ccccc2)cc1 [GSK1014915],41
4,O=C(Nc1n[nH]c2nc(-c3nccs3)c(Br)cc12)C1CC1 [SB-742251],18
5,O=C1NC(=O)C(N2CCc3ccccc32)=C1c1ccccc1Cl [SB-373598],7
6,Cl.Oc1ccc(-c2nc(-c3ccccc3)[nH]c2-c2ccncc2)cc1 [SB-428218],0
7,Fc1cccc(COc2nnc(-c3ccc4c(c3)CCO4)o2)c1,10
8,CS(=O)(=O)c1ccc(-c2c(-c3ncn[nH]3)sc(N3CCOCC3)c2C#N)cc1,29
9,Cc1ccc(NC(=O)Nc2cccc(Cl)c2)cc1-c1ccc(C(=O)Nc2ccncc2)cc1 [GSK1398468],34
10,Cc1cccc(-c2nc(Nc3ccncc3)c3ccccc3n2)n1 [GW855857],0
11,Cc1cccc(-c2nc(-c3ccc(S(C)(=O)=O)cc3)sc2-c2ccnc(NCCc3ccccc3)c2)c1,28
12,Cc1nnc(-c2ccc3occ(-c4ccc(S(C)=O)cc4)c3c2)[nH]1 (stereo not shown),0
13,COc1ccc2nc(-c3cccc(C)n3)nc(Nc3ccncc3)c2c1 [GSK204919],26
14,O=c1cc(N2CCOCC2)nc2n(Cc3cccc(Cl)c3Cl)ccn12 [GSK2286295],25
15,COc1ccc(CNC(=O)NC2CCN(c3ccnc(Nc4cc(OC)c(OC)c(OC)c4)n3)C2)cc1 (stereo not shown) [GSK1379748],29
16,Cn1ccc2ncnc(Oc3ccc(NC(=O)Nc4ccccc4)cc3)c21,10
17,CCn1c(-c2ccccn2)nc2cnccc21 [SB-736398],47
